Screening results (PubChem BioAssay)
HCMV inh: qHTS Assay for inhibitors of the human cytomegalovirus (HCMV). HFF cells, HCMV-luciferase reporter, 72 h; hits give low values. activity change, negative = inhibition, % at 57.5 µM. 410,000 compounds, 4.5% hits; in the data active = activity change below about -60%; inconclusive = no clear call, values can overlap the other calls; inactive = above about -39%
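Luciferase read-out from HCMV-luciferase-infected HFFs (MOI 1 PFU/cell) 72 h post infection at 37C; compounds added after 16 h cell attachment; activity normalized between buffer-only basal and Salinomycin (10uM) inhibitor controls.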
RE007 growth inh: qHTS Assay for Inhibitors of the HIV-1 protein Vpr; S. pombe RE007 Vpr strain, BacTiter-Glo ATP luminescence, 24 h; Potency, µM (titrated, usually from 92.2 µM), without a hit: at the top dose activity change, negative = less growth, hits mostly inhibitors; 360,000 compounds, 0.21% hits; AID 651644, 2012; active = well fitted falling curve with a large enough effect; inconclusive = small, poorly fitted or top-dose-only effect; inactive = no such curve, though single readings can be large or run the other way; note: potency is the fitted concentration of half-maximal effect; nearly all actives have a fitted effect of over 50% in size
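Fission yeast RE007 carrying one integrated HIV-1 vpr copy, seeded at OD 0.01 in PMG+AL medium with 23 nL pinned compound. Grown 24 h at 30 degrees; viability read by BacTiter-Glo luminescence after 5 min.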
FMDV antiviral: High Throughput Screening for Foot and Mouth Disease Virus Antivirals. FMDV antiviral cell-based qHTS. Potency, µM (titrated, usually from 57.9 µM), for the others: at the top dose activity change, negative = inhibition, hits mostly inhibitors. 410,000 compounds, 1.2% hits; calls by dose curve; tested in HEK293T cells; note: read-out not given here; potency is the fitted concentration of half-maximal effect; nearly all actives have a fitted effect of over 45% in size
Tb PYK inh: qHTS of Trypanosoma Brucei Inhibitors. 410,000 compounds, 0.12% hits. Potency, µM (top dose mostly 76.8 µM), without a hit: at the highest dose activity, negative = inhibition, actives largely listed as inhibitors. TbPYK enzyme, Kinase-Glo Plus ATP luminescence, 45 min. AID 624173, 2012; note: potency is the fitted concentration of half-maximal effect; nearly all actives have a fitted effect of over 50% in size
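Glycolytic pyruvate kinase of T. brucei was incubated with substrate, test compound and 130 uM ADP for 45 minutes at room temperature. Luminescent Kinase-Glo Plus signal was measured after 10 minutes.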
Sm TGR block: qHTS Assay for the Inhibitors of Schistosoma Mansoni Peroxiredoxins | Schistosoma mansoni thioredoxin glutathione reductase (TGR), Q962Y6 | purified TGR, DTNB reduction, TNB absorbance 405 nm | Potency, µM (titrated, usually from 114 µM), inactives show top-dose activity change, negative = inhibition, most hits filed as inhibitors | 360,000 compounds, 3% hits | AID 485364, 2010; note: potency is the fitted concentration of half-maximal effect; nearly all actives have a fitted effect of over 60% in size
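TGR 20 nM + NADPH 100 uM (dispensed conc.), cpd preinc 15 min RT; start with NADPH (500 uM addition) then DTNB (15 mM addition). Kinetic TNB absorbance, 405 nm filter. Four-parameter Hill fit across titration.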
Giardia FBPA inh: qHTS Assay for Inhibitors of Fructose-1,6-bisphosphate Aldolase from Giardia Lamblia; Potency, µM (series often up to 59.6 µM), for inactives: top-dose activity, negative = inhibition, most hits filed as inhibitors; A8B2U2; 290,000 compounds, 0.71% hits; purified Giardia FBPA; note: potency is the fitted concentration of half-maximal effect; nearly all actives have a fitted effect of over 55% in size
Target sequence (A8B2U2 whole entry, looked up): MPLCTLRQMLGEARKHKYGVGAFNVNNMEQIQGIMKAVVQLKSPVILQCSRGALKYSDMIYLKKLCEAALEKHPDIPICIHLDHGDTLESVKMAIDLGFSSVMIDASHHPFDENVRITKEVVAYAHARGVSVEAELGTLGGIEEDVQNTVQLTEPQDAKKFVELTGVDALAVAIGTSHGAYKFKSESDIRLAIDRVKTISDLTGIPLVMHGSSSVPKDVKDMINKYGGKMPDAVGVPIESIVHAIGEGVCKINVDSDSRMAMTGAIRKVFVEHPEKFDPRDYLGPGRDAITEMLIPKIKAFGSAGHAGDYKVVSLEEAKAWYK
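Giardia FBPA (40 nM reagent) was preincubated 10 min at RT with compound (up to 57.5 uM final), then substrate plus GAPDH/TPI/NAD/arsenate coupling system with diaphorase/resazurin was added; resorufin fluorescence (525/598 nm) was read after 20 min.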
An asterisk follows results filed as active; ? = inconclusive; . = no result shown; [ ] = dose if it differs, or a comment. Rows were chosen to be rich in hits. Some 7.7% of all compounds tested hit in one or more screens of this group. Unless noted, calls come from the whole dose curve; as a rule, active = well fitted curve in the direction sought with a large enough effect; inconclusive = small, poorly fitted or top-dose-only effect, or another doubt; inactive = no such curve, though single readings can be large; an effect the other way counts as inactive or inconclusive. % is set by controls: 0 for no effect and ±100 for the full control effect.

SMILES	HCMV inh	RE007 growth inh	FMDV antiviral	Tb PYK inh	Sm TGR block	Giardia FBPA inh
CCc1ccc(S(=O)(=O)c2nnn3c2nc(NCCc2ccccc2)c2sccc23)cc1	-81*	.	9%	-8%	9%	.
CCCN(CC(=O)Nc1ccccc1C)C(=O)COc1c(C)cccc1C	-8	-2%	-6%	-2%	-6%	.
O=C(C1=C[C@@H](c2ccccc2)C[C@@H](OCCCCO)O1)N1CCOCC1	10	20%	9%	1%	40µM*	-5%
Cc1nc(NC(=O)COC(=O)C(NC(=O)c2ccco2)C(C)C)c(Cl)cc1Cl (stereo unspecified)	103	-10%	-7%	-6%	32µM*	7%
CCOC(=O)C1CCN(CC(O)COCc2ccc(Cl)cc2)CC1 (stereo unspecified)	7	-6%	-12%	3%	0%	.
CCCC1OC2CC3C4CCC5=CC(=O)C=CC5(C)C4C(O)CC3(C)[C@]2(C(=O)CO)O1 (stereo partly specified)	.	.	7%	.	.	-3%
COc1ccc(CCNc2ncnc3cc(OC)c(OC)cc23)cc1OC	-21	10%	20µM*	2%	.	1%
CCOC(=O)N/N=C/c1ccc(N(CC)CC)cc1O	24	-10%	32%	3%	-1%	-3%
COc1ccccc1/C=C/C(=O)/C=C/c1ccccc1O	-98*	-13%	28%	-5%	20µM*	-20%
Cc1ccc(NC(=O)Cn2c(=O)n(CCC(=O)NCc3ccccc3Cl)c(=O)c3ccccc32)c(C)c1	-4	.	4%	5%	-4%	.
CSc1ccccc1NC(=O)CN(C)CC(=O)Nc1cc(C)ccc1C	-22	-4%	-29%	5%	1%	-7%
C=CCc1cccc(/C=N/c2ncccc2O)c1O	-23	-6%	.	-20%	28µM*	?
Cc1cccc(NC(=O)c2ccc(Cn3nc(N4CCN(c5ccccc5)CC4)ccc3=O)o2)c1C	-72*	.	-24%	-3%	7%	.
CC(C)N1CCN(c2ccc(C(=O)c3c(-c4ccc(O)cc4)sc4cc(O)ccc34)cc2)CC1	.	.	23%	.	.	5%
CCCCCc1ccc(OCCCC[n+]2ccccc2)c(CCCCC)c1	.	?	?	-9%	2%	1%
c1ccc(COc2ncnc3c2ncn3CCCN2CCN(Cc3cccc4ccccc34)CC2)cc1	-40	-11%	28µM*	2%	.	.
C=Cc1ccc(Cn2c(=O)n(-c3cccc(Cl)c3)c(=O)c3c4c(sc32)CN(C(C)=O)CC4)cc1	-21	.	-18%	13%	1%	.
Cc1cc2c(cc1C)NC(CC(=O)Nc1ccccc1)C(=O)N2 (stereo unspecified)	-100*	.	-1%	3%	-1%	.
Cc1cc2c(=O)n(Cc3ccco3)c(SCC(=O)N3CCCc4ccccc43)nc2s1	-88*	-19%	.	0%	-39%	2%
CC(=O)Oc1c(I)cc(I)cc1C(=O)Nc1ccc(Cl)cc1	-99*	4%	?	0%	2%	.
O=C(O)c1ccc(O)c2ncccc12	54	.	50%	4%	-10%	.
COc1ccccc1C1CCN(Cc2ccc3ccccc3c2)CC1	-67*	-12%	?	2%	-34%	-4%
CC(C)c1oc(=O)cc2c1[C@@H](O)[C@H]1OC(=O)[C@@]3(C)C[C@@H](O)[C@@H](O)[C@@]2(C)C13 (stereo partly specified)	-98*	-7%	?	0%	-9%	1%
CCC(=O)NC(C)c1cc(Cl)c2cccnc2c1O (stereo unspecified)	-97*	.	0%	4%	-4%	.
CCCCCc1ccc(OCCCC[n+]2cccc(C)c2)c(CCCCC)c1	-102*	?	?	3%	2%	-3%
SMILES	HCMV inh	RE007 growth inh	FMDV antiviral	Tb PYK inh	Sm TGR block	Giardia FBPA inh
CC(C)NC(=O)CSc1nccc(-c2cccs2)n1	-28	32%	10%	-5%	-1%	0%
CC(=O)c1cccc(NC(=O)c2cnn(-c3cccc(C)c3)c2-n2cccc2)c1	?	.	-7%	13%[15.4 µM]	7%	.
Cc1cccc(C)c1OCCCn1c(CCNC(=O)C2CCCCC2)nc2ccccc21	24	.	-16%	-8%	14%	.
COc1ccc(C2CC(=O)c3c([nH]c(C(=O)OCc4ccccc4)c3C)C2)cc1OC (stereo unspecified)	-8	.	?	5%	-1%	.
COc1cc2c(ccc3c4cc(OC)c(OC)cc4c[n+](C)c23)cc1O	-100*	?	10%	-22%	.	.
CC(=O)Nc1ccc2c(c1)CCCC2=O	16	-12%	?	0%	32µM*	-16%
O=C(Nc1ccc(Cl)c(Cl)c1)Nc1nnc(CSc2ccccc2)s1	-99*	40%	?	2%	7%	2%
O=C(CCN1C(=O)/C(=C\c2ccccc2F)SC1=S)N1CCCCC1	19	-1%	-20%	-3%	-9%	7%
O=C(Nc1ccc2ccccc2n1)c1ccccc1	70	-25%	35%	-11%	8%	-1%
CCCOc1ccc(N2C(=O)CC(N3CCC(C(=O)OCC)CC3)C2=O)cc1 (stereo unspecified)	14	5.6µM*	0%	3%	0%	7%
O=C(Cn1nnc(N2CCCCC2)n1)NN=Cc1ccccc1O	-2	.	.	.	.	.
Cc1ccc(C(NC(=O)N2CCCCC2)=C(Cl)Cl)cc1F	-80*	-7%	?	-10%	-18%	3%
O=C(C1=C(O)C(=O)N(CCN2CCOCC2)C1c1cccc(F)c1)c1cc2ccccc2o1 (stereo unspecified)	7	4%	-18%	0%	45µM*	.
CCOc1ccc(-c2nc3n(c(=O)c2C#N)CCCS3)cc1	-91*	11%	-8%	-2%	0%	10%
Cc1cc(C)c(CN2CCN(C(=O)Cn3cnc4c(OCc5ccccc5)ncnc43)CC2)c(C)c1	-64*	-28%	?	2%	.	.
CCOc1ccc(CCNC(=O)C2CC(=O)N(CCc3ccccc3)C2)cc1OCC (stereo unspecified)	-72*	-5%	7%	3%	1%	-4%
CCc1ccc(/C=C2\Oc3c(ccc(O)c3CN3CCN(C)CC3)C2=O)cc1	-33	-2%	-14%	1%	-16%	-18%
S=C(NCc1ccncc1)Nc1ccc(Br)cc1Cl	-36	-4%	7%	-5%	35µM*	.
CC(=O)Nc1ccc(NC(=O)C(NS(=O)(=O)c2ccc(Br)s2)c2ccccc2)cc1 (stereo unspecified)	2	.	5%	-1%	10%	.
Cc1cc(=O)n2c3ccccc3n(CC(O)CN3CCCC3)c2c1C#N (stereo unspecified)	?	3%	.	0%	-1%	-12%
